Glioma ERSR ind – qHTS for Inducers of the Endoplasmic Reticulum Stress Response (ERSR) in Human Glioma: qHTS | actives 0.02% (n = 420,000) | U87-MG GRP78 promoter luciferase reporter, 16 h | Potency, µM, most hits filed as activators; also: series mostly up to about 76 µM; nearly all actives have a fitted effect of over 35% in size
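Stably transfected U87-MG glioma cells carrying a GRP78-based luciferase sensor; 16 h compound incubation. Luminescence end-point read 10 min after Bright-Glo addition at room temperature.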
12-LOX inh – Primary qHTS assay for inhibitors of human arachidonate 12S-lipoxygenase (ALOX12): Round 2 | Polyunsaturated fatty acid lipoxygenase ALOX12 (Homo sapiens), P18054 | purified 12hLO, xylenol orange hydroperoxide absorbance | actives 1.1% (n = 580,000) | AID 1671190, 2021 | Potency, µM (titrated, usually from 108 µM), usual class: inhibitors
Target sequence (P18054 whole entry, looked up): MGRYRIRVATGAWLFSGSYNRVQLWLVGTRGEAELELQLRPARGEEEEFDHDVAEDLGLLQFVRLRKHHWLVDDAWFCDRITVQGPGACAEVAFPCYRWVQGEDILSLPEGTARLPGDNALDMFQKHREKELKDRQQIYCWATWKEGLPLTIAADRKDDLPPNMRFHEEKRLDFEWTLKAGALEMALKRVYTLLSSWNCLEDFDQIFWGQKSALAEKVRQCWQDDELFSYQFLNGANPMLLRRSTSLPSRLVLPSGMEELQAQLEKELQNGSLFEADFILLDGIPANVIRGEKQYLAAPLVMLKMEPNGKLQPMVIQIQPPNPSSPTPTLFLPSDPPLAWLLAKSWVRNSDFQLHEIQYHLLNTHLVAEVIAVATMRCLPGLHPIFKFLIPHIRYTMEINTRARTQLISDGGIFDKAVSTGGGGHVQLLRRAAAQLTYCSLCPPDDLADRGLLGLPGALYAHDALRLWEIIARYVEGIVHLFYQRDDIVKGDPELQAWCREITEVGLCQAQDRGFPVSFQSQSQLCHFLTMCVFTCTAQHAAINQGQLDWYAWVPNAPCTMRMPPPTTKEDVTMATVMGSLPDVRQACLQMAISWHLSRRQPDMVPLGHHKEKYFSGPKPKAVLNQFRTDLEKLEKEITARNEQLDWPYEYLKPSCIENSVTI
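Hydroperoxide product was detected by ferrous iron/xylenol orange as the 573 to 405 nm absorbance ratio. Arachidonic acid at 40 uM (final) was turned over for 30 min at room temperature by 150 nM human 12hLO, pH 7.0 Hepes buffer, after 15 min compound preincubation.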
GLP1R inv ag – qHTS of GLP-1 Receptor Inverse Agonists (Inhibition Mode); HEK293 GLP-1R CRE-luciferase, luminescence, 24 h; GLP-1R form is constitutively active; Potency, µM (doses to about 38.3 µM), usual class: inhibitors; actives 1.6% (n = 410,000); AID 624417, 2012; also: nearly all actives have a fitted effect of over 55% in size
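GLP-1R inverse agonism mode: basal reporter luminescence in engineered HEK293 cells measured after one day of compound exposure at 37 deg C, with a 12 min room-temperature detection step.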
PTHR1 agonist – qHTS for PTHR1 Agonists: Primary Screen | HEK293 GP2 PTHR1 cells, GloSensor cAMP luminescence, 1 h | Potency, µM (doses to about 115 µM), most hits filed as activators | actives 0.075% (n = 410,000) | AID 743266, 2014; also: nearly all actives have a fitted effect of over 55% in size
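HEK-293-derived GP2 cells expressing PTHR1 and a GloSensor cAMP reporter, 3,000/well, plated overnight, given luciferin plus IBMX (each 0.5 mM as added) for 1 h at 37 °C, then compound for 1 h at 37 °C. Luminescence was read after 15 min at room temperature.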
GLP-1R agonist – qHTS of GLP-1 Receptor Agonists; Glucagon-like peptide 1 receptor (Homo sapiens), P43220; HEK293 GLP-1R CRE-luciferase, luminescence, 4-6 h; cells express a hypersensitive GLP-1R form; Potency, µM (titrated, usually from 45.6 µM), most hits filed as activators; actives 0.007% (n = 380,000)
GLS inh – qHTS for Inhibitors of Glutaminase (GLS); actives 0.21% (n = 410,000); GLS enzymatic activity, qHTS titration; Glutaminase kidney isoform, mitochondrial (Homo sapiens), O94925; Potency, µM (top dose mostly 45.5 µM), actives largely listed as inhibitors; AID 624170, 2012
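hKGA in 45 mM KH2PO4 (pH 8.2), 0.02% Tween-20 with compound, then 1mM L-Glutamine (stock as added) plus glutamate oxidase/HRP/Amplex red coupling mix. Fluorescence read initially and after 30 min at RT; signal change reflects glutamate formation.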
Hits are given with their value; – = inactive; ? = inconclusive; · = no result shown. Most compounds without a hit are left out; they make up all but 2.3% or so of the library. Calls follow the shape of the dose curve; as a rule, active = well fitted curve in the direction sought with a large enough effect; inconclusive = small, poorly fitted or top-dose-only effect, or another doubt; inactive = no such curve, though single readings can be large; an effect the other way counts as inactive or inconclusive.

SMILES	Glioma ERSR ind	12-LOX inh	GLP1R inv ag	PTHR1 agonist	GLP-1R agonist	GLS inh
Cc1occc1C(=O)N1CCN(C(c2ccccc2)c2ccccc2)CC1	–	–	?	–	–	·
Fc1ccc([C@@H]2CCNC[C@H]2COc2ccc3c(c2)OCO3)cc1	–	?	8.9µM	–	–	–
c1coc(-c2cc3nc(NCc4ccc5c(c4)OCO5)ccn3n2)c1	–	32µM	–	–	–	–
Cc1cc(SCC(=O)c2ccc3c(c2)OCO3)nc2ccccc12	–	–	–	–	–	–
CCCCCNc1nc2ccccc2nc1NS(=O)(=O)c1cccc(C)c1	·	–	·	·	·	·
O=C(Nc1sc2c(c1C(=O)Nc1cccc(Cl)c1)CCCC2)c1cccs1	–	45µM	–	–	·	–
O=C(O)c1ccccc1-c1ncc(-c2ccc(F)cc2)o1	·	–	·	·	·	·
Cc1ccc(OCC(O)CNC(C)c2ccccc2)cc1C (configuration not stated)	–	–	5µM	–	–	–
CCCn1c(C(C)Nc2nc(-c3ccc(C)cc3)cs2)nc2cc(Cl)c(Cl)cc21 (configuration not stated)	–	–	?	–	–	–
Cc1cc(C(=O)COC(=O)c2ccc(O)cc2)c(C)n1-c1ccccc1F	–	–	10µM	–	–	–
CC1Cc2ccccc2N1S(=O)(=O)c1nnc(NC(=O)c2ccccc2)s1 (configuration not stated)	–	–	?	–	·	–
O=S(=O)(NCc1c(Cl)cccc1Oc1ccccc1)c1ccccc1	–	–	10µM	–	–	–
Cc1ccc2c(c1)COc1c3ccc(C(=O)O)cc3nn1-2	–	–	1.3µM	–	–	–
CCNC(=O)c1c(O)c2ccccc2[nH]c1=O	–	–	10µM	–	–	–
CCC(=O)Nc1cccc(C2=NOC3(C2)C[C@@H](C(N)=O)N(C(=O)C(c2ccccc2)c2ccccc2)C3)c1 (some centres not stated)	–	?	–	–	–	–
CC(=O)OCC1=C(C(=O)O)N2C(=O)C(NC(=O)c3ccc(COc4ccc(Cl)cc4)o3)C2SC1 (configuration not stated)	–	40µM	–	–	–	–
COc1cc(CCc2ccccc2)c(C(=O)O)c(O)c1C/C=C(/C)CCC=C(C)C	–	?	?	–	–	–
Nc1scc2c(C(=O)N/N=C/c3ccc(Cl)cc3)nn(-c3ccccc3)c(=O)c12	–	6.3µM	–	–	–	–
CCC(C(=O)NCc1ccc(C)cc1)c1ccccc1 (configuration not stated)	–	25µM	–	–	–	–
O=C(COC(=O)c1ccccc1Cc1ccccc1)Nc1ccc(SC(F)F)cc1	–	–	?	–	–	–
CCCNC(=O)C(C)NC(=O)c1ccc2ccccc2n1 (configuration not stated)	·	–	·	·	·	·
COc1cccc(C2CC(=O)Nc3nc(N)sc32)c1OCc1ccc(F)cc1 (configuration not stated)	·	2µM	·	·	·	·
S=C(NCCCN1CCOCC1)NN=C1c2ccccc2-c2ccccc21	–	44.7µM	?	–	–	–
COc1cc(CNCCc2ccccc2)ccc1OCC(N)=O	–	–	–	–	–	–
COC(=O)C1=C(C)N=C2SC(C#N)=C(N)N2C1c1cc(OC)c(OC)c(OC)c1 (configuration not stated)	–	–	–	–	–	–
SMILES	Glioma ERSR ind	12-LOX inh	GLP1R inv ag	PTHR1 agonist	GLP-1R agonist	GLS inh
c1ccc(-n2ncc3c(N4CCCCC4)ncnc32)cc1	–	–	3.98µM	–	–	–
COc1cccc(NC(=O)CN(C)C(C)C(=O)Nc2cc(Cl)ccc2OC)c1 (configuration not stated)	·	–	·	·	·	·
Cc1ccc(NC(=S)NC(NC(=O)c2ccccc2C)C(Cl)(Cl)Cl)c(C)c1 (configuration not stated)	–	35.5µM	5.62µM	–	–	–
O=C(COc1ccc(F)cc1)Nc1cc(S(=O)(=O)N2CCCCC2)ccc1N1CCCCC1	–	6.31µM	?	–	–	–
C/C=C/c1ccc(OCCCNCC(C)O)c(OC)c1 (configuration not stated)	–	–	5.6µM	–	–	–
COCCN(CC(N)=O)S(=O)(=O)c1ccc(F)c(F)c1	·	–	·	·	·	·
CCCCCN1CSC(=S)N(Cc2ccccc2)C1	–	?	13µM	–	–	–
O=S(=O)(NCCc1csc(-c2ccc(F)cc2)n1)c1ccc(Cl)cc1	–	28µM	11µM	–	·	–
COc1ccc(CNC(=O)Cc2c(C)c3c(O)cc(C)cc3oc2=O)cc1OC	·	–	·	·	·	·
CCn1c(SCC(=O)Nc2ccc3c(c2)OCO3)nc2c(-c3ccc(C)cc3)csc2c1=O	·	–	·	·	·	·
COc1cccc(NC(=S)N/N=C2\CC(C)(C)Oc3ccc(O)cc32)c1	–	31.6µM	7.08µM	–	–	–
COc1cccc(NC(=O)N2CCN(c3nc(-c4cccc(OC)c4)cs3)CC2)c1	–	–	12.6µM	–	–	–
Cc1ccc(S(=O)(=O)n2nc(-c3ccc(Cl)cc3)nc2NCc2ccco2)cc1	–	13µM	–	–	–	–
COc1cc(OC)c(C(=O)OCC(=O)NC23CC4CC(CC(C4)C2)C3)cc1OC	–	–	?	–	–	–
C=CCOc1ccc(/C=C(\C#N)C(=O)Nc2ccccn2)cc1OC	–	10µM	–	–	–	–
CC1CCCC(C)N1CCCNC(=O)c1ccc2c(c1)NC(=O)c1ccccc1S2 (configuration not stated)	–	–	?	?	–	–
c1ccc(CNCCCNCCCCNCCCNCc2ccccc2)cc1	–	–	2.8µM	–	–	–
COc1cccc(CNC(=O)C(C)n2ccc3cc(S(=O)(=O)N4CCCCCC4)ccc32)c1 (configuration not stated)	–	–	12.6µM	–	–	–
Cc1cc(S(=O)(=O)Nc2nc(CN3CCOCC3)nc3sc4c(c23)CCC4)cc(C)c1C	–	–	–	–	–	?
Cc1ccc(S(=O)(=O)/N=C(/Nc2ccc([N+](=O)[O-])cc2[N+](=O)[O-])c2ccccc2)cc1	–	?	?	–	–	–
CCOC(=O)c1ccccc1NC(=O)c1cnn(-c2ccc(OC)cc2)c1C1CCN(C(=O)OC(C)(C)C)CC1	–	–	–	–	·	–
COc1cccc(NC(=O)COC(=O)c2cc3c(C)nn(-c4ccc(F)cc4)c3s2)c1	·	–	·	·	·	·
CCc1cccc2c1NC(=O)C2(O)CC(=O)c1ccc(Cl)cc1 (configuration not stated)	·	–	·	·	·	·

Screening results (PubChem BioAssay)
